About 2,700 (4%) of roughly 68,000 compounds showed an effect of 50% or more. Shown is part of a subset that was picked to be rich in strong results.
tested on: Plasmodium berghei; assay: Screen against P. berghei liver stage (PbLuc), transformed with Luciferase, at 2uM; assay type: functional, HepG2; conditions: tested at 2 uM

| Structure (SMILES) | INHIBITION [%] |
| --- | --- |
| COc1ccc(N2CCN(C(=O)CCc3n[nH]c(C)n3)CC2=O)cc1 | 62.3 |
| C[C@@H](NC(=O)c1cnccn1)c1c(-c2ccc(F)cc2)noc1C(=O)O | 34.79 |
| COc1ccccc1C1(C(=O)N2CCN(CC(C)O)CC2)CC1 (stereo not given) | 58.53 |
| Cc1nc([C@H]2C[C@@H]3CCN(Cc4scnc4C)C[C@H]3O2)no1 | 40.64 |
| CN1CCN(Cc2cn3c(n2)CN(C(=O)c2cccn2C)CC3)CC1 | -36.65 |
| Cc1ccc(Nc2cc(N3CCN(S(C)(=O)=O)CC3)nc(C)n2)cc1 | 51.2 |
| CCCN1CCN(C(=O)Cn2nc(C(F)(F)F)c(Br)c2C2CC2)CC1 | -3.36 |
| Cc1nnc(NC(=O)NCc2ccnc(N(C)C)c2)s1 | 29.71 |
| Cc1nonc1CN(C)Cc1c[nH]nc1-c1ccc(F)cc1F | 2.59 |
| CN1CCN(CCOc2ccc(NC(=O)c3ccoc3)cc2)CC1 | 6.78 |
| CN1C[C@H]2CC[C@@H](C1)N(Cc1ccccc1OCCN1CCOCC1)C2 | 32.1 |
| COC(=O)[C@H]1C[C@@H](O)CCN1S(=O)(=O)c1cc(C)c(Cl)cc1C | 26.51 |
| Cc1noc(C)c1CNC(=O)N1CCN(CC2CC2)CC1 | -20.36 |
| COc1ccc(OC)c(C2c3c(n[nH]c3C)N=C3COC(=O)C32)c1 (stereo not given) | 26.14 |
| O=c1c(=CS(=O)(=O)Nc2ccc(Br)cc2)[nH]c(=O)n2cccc12 | -42.73 |
| CC[C@H](CO)NC(=O)c1coc(COc2ccccc2F)n1 | -9.75 |
| Cc1ccc2[nH]c(CN(C)c3cc(CCN)nc(C)n3)nc2c1 | -56.42 |
| Cc1cc(C(C)(O)CNC(=O)OC(C)(C)C)c(C)o1 (stereo not given) | 25.21 |
| CCN(CC)S(=O)(=O)N1C[C@@H](c2ccccc2)[C@H]2[C@H]1CCCCCN2C | 20.71 |
| COCCN1C(=O)CCC12CCC(NCc1ccc(OC)cc1)CC2 (stereo not given) | 25.43 |
| COC(=O)CNC(=O)c1c(-n2cnnn2)sc2c1CCCC2 | 17.26 |
| Cc1cc(C(=O)NC(CC(C)C)C(=O)Nc2cc[nH]n2)c(C)o1 (stereo not given) | -36.72 |
| Cc1n[nH]c(C2CN(CC(=O)NCCc3ccsc3)CCO2)n1 (stereo not given) | 50.74 |
| CC(C)c1nnc2n1CCN(C(=O)c1ccc3c(c1)COC3)C2 | 57.75 |
| O=C(N1CCCC1)N1CCc2c(CNc3ncccn3)cncc2C1 | 34.98 |
| COCCCN1CC2(CCN(C(=O)c3ccc(=O)n(C)c3)CC2)CC1=O | 44.23 |
| COCCN(Cc1ccoc1)C(=O)CSc1ccc(F)cc1 | 12.7 |
| CCC[C@H]1CN(CCS(C)(=O)=O)C[C@@H]1NC(=O)Cn1cc(C)cn1 | 55.44 |
| CCc1nccc(CN2CCC(CNC(=O)c3occc3C)C2)n1 (stereo not given) | -4.04 |
| CCn1cc(CN2C[C@@H]3CC[C@H]2CN(C(=O)c2ccncc2)C3)cn1 | -23.16 |

— ChEMBL document CHEMBL4513216, “Probing the Open Global Health Chemical Diversity Library for Multistage-Active Starting Points for Next-Generation Antimalarials” (ACS Infect Dis, 2020)
